# PMC5540273 (PLoS ONE, 2017)
# What was measured:
# Settings in all cases: concentration: 1 μM, replicates: in singlicate; n = 1
# [1] = tested on: SIK2
# [2] = tested on: SIK
# [3] = tested on: SLK
# [4] = tested on: T1, SNARK
# T1 construct: gene NUAK2
# [5] = tested on: SNRK
# [6] = tested on: SRC
# [7] = tested on: SRMS
# [8] = tested on: SRPK1
# [9] = tested on: SRPK2
# [10] = tested on: SRPK3
# [11] = tested on: STK16
# [12] = tested on: STK33
# [13] = tested on: STK35
# [14] = tested on: STK36
# [15] = tested on: STK39
# [16] = tested on: SYK
# [17] = tested on: SgK110
# [18] = tested on: T2, TAK1
# T2 construct: gene MAP3K7
# [19] = tested on: TAOK1
# [20] = tested on: TAOK2
# 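Further: KINOMEscan kinase panel screen.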
SMILES,%Inh [1],%Inh [2],%Inh [3],%Inh [4],%Inh [5],%Inh [6],%Inh [7],%Inh [8],%Inh [9],%Inh [10],%Inh [11],%Inh [12],%Inh [13],%Inh [14],%Inh [15],%Inh [16],%Inh [17],%Inh [18],%Inh [19],%Inh [20]
O=C(Nc1ccc2c(c1)OCO2)NC1CCN(c2ccnc(Nc3ccc(F)cc3)n2)C1 (stereo not shown) [GSK1379724],0%,0%,10%,0%,0%,0%,0%,0%,0%,5%,30%,0%,0%,0%,10%,16%,14%,0%,0%,0%
CC(C)(C)c1ccc(C(=O)Nc2cn3cc(-c4cccnc4)ccc3n2)cc1,25%,22%,19%,5%,20%,3%,0%,15%,0%,0%,27%,6%,0%,4%,0%,0%,0%,11%,0%,2%
O=S(=O)(c1ccc(-c2ccnc3[nH]ccc23)cc1)N1CCCC1 [GSK846226],0%,0%,0%,16%,0%,0%,0%,60%,0%,3%,67%,0%,0%,0%,0%,13%,0%,1%,0%,0%
O=C(Nc1n[nH]c2nc(-c3nccs3)c(Br)cc12)C1CCCC1 [SB-742609],0%,5%,7%,0%,0%,0%,0%,0%,0%,13%,0%,0%,0%,0%,21%,20%,0%,0%,0%,0%
Fc1cc(Cl)ccc1Nc1ccnc2cc(-c3ccc(CN4CCCCC4)o3)ccc12 [GW560116],22%,9%,0%,0%,0%,90.8%,0%,0%,35%,0%,1%,0%,0%,0%,0%,0%,0%,0%,0%,0%
Cc1ccc(NC(=O)Nc2cccc(Cl)c2)cc1-c1ccc(C(=O)Nc2ccncc2)cc1 [GSK1398468],0%,5%,6%,0%,2%,0%,0%,0%,0%,0%,9%,0%,0%,1%,0%,3%,0%,0%,0%,0%
COC(=O)c1c(-c2ccccc2)c2cc(OC)ccc2c(=O)n1Cc1ccccc1,6%,1%,0%,12%,1%,8%,0%,5%,9%,11%,3%,0%,3%,11%,0%,0%,0%,19%,0%,0%
Cl.NC(=O)c1cccc(Nc2nccc(Nc3ccc(Oc4cccc(Cl)c4)c(Cl)c3)n2)c1 [GW659008],5%,12%,32%,0%,0%,25%,37%,0%,0%,13%,38%,0%,0%,0%,12%,1%,0%,0%,0%,0%
Cc1cccc(-c2cc(Nc3ccncc3)c3ccccc3n2)n1 [GSK223675],0%,0%,0%,0%,0%,0%,0%,5%,0%,0%,19%,0%,0%,0%,0%,2%,0%,0%,0%,0%
CS(=O)(=O)c1ccc(-c2nc3n(c2-c2ccncc2)CCC3)cc1 [SKF-105942],0%,1%,0%,0%,14%,0%,0%,0%,0%,22%,96.8%,0%,0%,0%,0%,11%,0%,0%,0%,0%
CCn1c(-c2cccnc2O)nc2cnccc21 [SB-736715],0%,0%,0%,0%,0%,0%,0%,0%,0%,20%,0%,0%,0%,0%,0%,0%,0%,0%,0%,0%
Nc1ncnc2[nH]c(-c3ccccc3)nc12 [AH5015],5%,0%,14%,3%,100%,29%,2%,12%,0%,0%,0%,0%,0%,4%,0%,10%,0%,0%,7%,0%
COc1ccc2nc(-c3cccc(C)n3)nc(Nc3ccncc3)c2c1 [GSK204919],2%,0%,9%,0%,0%,5%,0%,26%,0%,16%,1%,0%,5%,0%,7%,10%,2%,0%,0%,0%
Cc1cccc(-c2nc(C)cc(Nc3ccncc3)n2)n1 [GSK257997],0%,0%,42%,4%,0%,0%,0%,35%,0%,11%,2%,0%,0%,0%,0%,34%,0%,24%,0%,0%
Cc1ccc(-c2cc(-c3c[nH]nc3-c3ccccn3)ccn2)cc1 [GW684088],0%,0%,0%,0%,0%,0%,9%,13%,52%,0%,28%,0%,0%,23%,0%,21%,2%,15%,0%,0%
COc1cc2nccc(Nc3ccc(NC(=O)c4ccc(C)cc4)c(O)c3)c2cc1OC.Cl [GW440132],0%,16%,44%,0%,0%,20%,71%,18%,0%,0%,0%,7%,0%,0%,0%,38%,0%,0%,0%,0%
CC(=O)Nc1nc2cnc(Nc3cc(NC(=O)c4cccc(CCC#N)c4)ccc3C)nc2s1,0%,16%,14%,9%,33%,18%,0%,17%,22%,0%,17%,0%,0%,16%,0%,15%,13%,42%,0%,0%
Cc1ccc(C(=O)Nc2ccc(Nc3ccnc4cc(-c5ccccn5)ccc34)cc2O)cc1.Cl [GW440146],0%,18%,0%,0%,0%,56%,80%,27%,0%,3%,22%,0%,0%,0%,0%,21%,0%,0%,0%,0%
O=C1NC(=O)C(N2CCc3ccccc32)=C1c1ccccc1Cl [SB-373598],6%,0%,29%,11%,1%,18%,98.3%,0%,0%,33%,58%,9%,1%,22%,7%,48%,0%,7%,15%,100%
CC(C)(C)c1ccc(C(=O)Nc2cn3cc(Cl)ccc3n2)cc1,0%,4%,24%,0%,0%,0%,0%,0%,0%,0%,0%,0%,0%,0%,0%,17%,0%,0%,0%,10%
